Results from PubChem BioAssay AID1159580 (chemical genetic matrix, 2015).
Several values for one entry are separate records, joined by “and”; a condition that tells them apart may be missing. Equal values may be shown once. Hit rate of the full screen: of about 5,500 compounds, about 2,000 (36%) were called active. Not shown: some 18% with an inconclusive outcome. Cut-off read from the data, not from the text of the source: active = normalized growth mostly below about 0.91 (no sharp cut-off); inconclusive = no clear call, values can overlap the other calls; inactive = mostly above about 0.92. The list shows a part of the results.

Assay: chemical genetic growth profiling, strain panel (AID 1159580);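 note: tested at 20 µM; growth read once vehicle control cultures reached saturation at 30 °C; 1 = growth at the plate median or of vehicle wells; lower values mean less growth of the strain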
Settings: S. cerevisiae deletion strains, growth OD

Measured: normalized growth

CC(=O)OCC(=O)[C@@]1(O)CCC2C3CCC4=CC(=O)C=CC4(C)C3[C@@H](O)C[C@@]21C (stereo partly drawn)
inactive: locus YAL021C, strain ccr4, stronger effect = lower value 1 | locus YAL026C, strain drs2, stronger effect = lower value 1 | locus YAL030W, strain snc1, stronger effect = lower value 0.997 | locus YBL061C, strain skt5, stronger effect = lower value 0.996 | locus YBR009C, strain hhf1, stronger effect = lower value 1.01 | locus YBR021W, strain FUR4, stronger effect = lower value 1.02 | locus YBR023C, strain chs3, stronger effect = lower value 0.994 | locus YBR171W, strain sec66, stronger effect = lower value 0.973 | locus YBR229C, strain ROT2, stronger effect = lower value 1.01 | locus YBR231C, strain swc5, stronger effect = lower value 0.978 | locus YBR279W, strain paf1, stronger effect = lower value 0.993 | locus YCL011C, strain gbp2, stronger effect = lower value 0.996 | locus YCL016C, strain dcc1, stronger effect = lower value 1.01 | locus YCL029C, strain bik1, stronger effect = lower value 1.02 | locus YCL061C, strain MRC1, stronger effect = lower value 0.997 | locus YCL069W, strain vba3, stronger effect = lower value 1 | locus YCR088W, strain abp1, stronger effect = lower value 0.998 | locus YDL005C, strain med2, stronger effect = lower value 0.992 | locus YDL035C, strain GPR1, stronger effect = lower value 1.02 | locus YDL040C, strain nat1, stronger effect = lower value 1 | locus YDL074C, strain BRE1, stronger effect = lower value 1.02 | locus YDL101C, strain DUN1, stronger effect = lower value 1 | locus YDL134C, strain PPH21, stronger effect = lower value 1.01 | locus YDL185W, strain tfp1, stronger effect = lower value 1.02 | locus YDL192W, strain arf1, stronger effect = lower value 1.02 | locus YDR001C, strain nth1, stronger effect = lower value 1 | locus YDR069C, strain doa4, stronger effect = lower value 0.99 | locus YDR101C, strain arx1, stronger effect = lower value 1.02 | locus YDR137W, strain rgp1, stronger effect = lower value 0.978 | locus YDR150W, strain NUM1, stronger effect = lower value 1 | locus YDR159W, strain sac3, stronger effect = lower value 1 | locus YDR162C, strain NBP2, stronger effect = lower value 1.01 | locus YDR195W, strain ref2 0.984 | locus YDR297W, strain sur2, stronger effect = lower value 0.992 | locus YDR318W, strain mcm21, stronger effect = lower value 1.03 | locus YDR334W, strain swr1, stronger effect = lower value 1 | locus YDR335W, strain msn5, stronger effect = lower value 1 | locus YDR388W, stronger effect = lower value 1.02 | locus YDR392W, strain spt3, stronger effect = lower value 1.02 | locus YDR502C, strain sam2, stronger effect = lower value 1.01 | locus YEL003W, strain gim4, stronger effect = lower value 0.998 | locus YEL037C, strain rad23, stronger effect = lower value 1 | locus YEL061C, strain CIN8 (second series), stronger effect = lower value 0.98 | locus YEL061C, strain CIN8, stronger effect = lower value 1 | locus YER015W, strain faa2, stronger effect = lower value 0.996 | locus YER016W, strain bim1, stronger effect = lower value 1.01 | locus YER110C, stronger effect = lower value 1.01 | locus YER111C, strain swi4, stronger effect = lower value 0.996 | locus YER155C, strain BEM2 (second series), stronger effect = lower value 0.978 | locus YER155C, strain BEM2, stronger effect = lower value 1 | locus YER167W, strain BCK2, stronger effect = lower value 1.01 | locus YFR010W, strain ubp6, stronger effect = lower value 0.993 | locus YGL078C, strain dbp3, stronger effect = lower value 1.01 | locus YGL086W, strain mad1, stronger effect = lower value 1 | locus YGL167C, strain pmr1, stronger effect = lower value 0.999 | locus YGL173C, strain kem1, stronger effect = lower value 0.992 | locus YGL227W, strain vid30, stronger effect = lower value 1 | locus YGL240W, strain doc1, stronger effect = lower value 0.972 | locus YGL248W, strain PDE1, stronger effect = lower value 1.01 | locus YGL253W, strain hxk2, stronger effect = lower value 1.01 | locus YGR135W, strain pre9, stronger effect = lower value 1.02 | locus YGR252W, strain gcn5, stronger effect = lower value 1.05 | locus YHR013C, strain ard1, stronger effect = lower value 0.978 | locus YHR027C, strain rpn1, stronger effect = lower value 1 | locus YHR030C, strain SLT2, stronger effect = lower value 1 and 0.977 | locus YHR079C, strain IRE1 (second series), stronger effect = lower value 1.02 | locus YHR079C, strain IRE1, stronger effect = lower value 0.964 | locus YHR094C, strain hxt1, stronger effect = lower value 1.01 | locus YHR129C, strain ARP1, stronger effect = lower value 1 | locus YHR142W, strain chs7, stronger effect = lower value 0.989 | locus YHR200W, strain rpn10, stronger effect = lower value 1.01 | locus YIL066C, strain RNR3, stronger effect = lower value 1.01 | locus YIL073C, strain SPO22, stronger effect = lower value 1.03 | locus YIL125W, strain kgd1, stronger effect = lower value 1.01 | locus YIR030C, strain dcg1, stronger effect = lower value 1.02 | locus YJL092W, strain hpr5, stronger effect = lower value 0.995 | locus YJL095W, strain BCK1 (second series), stronger effect = lower value 0.995 | locus YJL095W, strain BCK1, stronger effect = lower value 1.03 and 0.993 | locus YJL115W, strain asf1, stronger effect = lower value 0.994 | locus YJL129C, strain trk1, stronger effect = lower value 0.97 | locus YJL134W, strain LCB3, stronger effect = lower value 1.01 | locus YJL154C, strain vps35, stronger effect = lower value 0.996 | locus YJL164C, strain tpk1, stronger effect = lower value 1.01 | locus YJL166W, strain qcr8, stronger effect = lower value 0.951 | locus YJL168C, strain set2, stronger effect = lower value 1.02 | locus YJL187C, strain SWE1 (second series), stronger effect = lower value 1.01 | locus YJR043C, strain POL32, stronger effect = lower value 1.01 | locus YJR066W, strain TOR1, stronger effect = lower value 0.935
